# Rows were chosen to be rich in hits. Some 1.8% of all compounds tested hit in one or more screens of this group.
# Sa RN4220 lethal = S. aureus RN4220 growth inhibition. actives 0.33% (n = 330,000). inhibition, % (concentration not given with the values). OD600, 16 h; in the data active = inhibition above about 85%;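 also: plate controls were untreated cells for no effect and reference antibiotic for full effect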
# Mtb hypoxia inh = reduces hypoxia-regulated biosensor signal in M. tuberculosis | M. tuberculosis hypoxia-regulated fluorescent reporter, fluorescence | fluorescence inhibition, % (no concentration beside the values) | actives 0.1% (n = 300,000) | AID 1159583; in the data active = fluorescence inhibition mostly above about 23%, no sharp cut-off; inactive = mostly below about 17%
# PriA SSB inh = inhibitors of Klebsiella pneumoniae PriA binding to SSB C-terminal tail; inhibition, % at 33 µM; AID 1272365; AlphaScreen SSBct-PriA binding, biotinylated peptide; actives 0.6% (n = 430,000); in the data active = inhibition mostly above about 37%, no sharp cut-off; inactive = mostly below about 20%;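 also: plate controls were negative control peptide for no effect and reference peptide for full effect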
# Sa ugtP lethal = compounds lethal to S. aureus RN4220 ugtP deletion mutant | OD600 growth, 16 h | growth inhibition, % (concentration not given with the values) | actives 0.54% (n = 330,000); in the data active = growth inhibition above about 68%;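 also: plate controls were untreated wells for no effect and antibiotic for full effect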
# PfHsp40 rescue = compounds rescuing yeast from Plasmodium falciparum HSP40 toxicity; growth rescue, % at 12.5 µM; S. cerevisiae expressing PfHsp40, growth rescue, ATP luminescence; actives 0.68% (n = 340,000); in the data active = growth rescue above about 28%, passing the limit was not always enough;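 also: yeast W303a lacking pdr1 and pdr3 grown in galactose medium; growth measured after three days at 30 °C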
# DUSP3 inh = blocks human VHR1 dual specificity phosphatase. recombinant VHR phosphatase, pNPP absorbance. actives 0.52% (n = 290,000). inhibition, % at 13.3 µM; in the data active = inhibition above about 50%
# Target sequence (P51452 whole entry, looked up): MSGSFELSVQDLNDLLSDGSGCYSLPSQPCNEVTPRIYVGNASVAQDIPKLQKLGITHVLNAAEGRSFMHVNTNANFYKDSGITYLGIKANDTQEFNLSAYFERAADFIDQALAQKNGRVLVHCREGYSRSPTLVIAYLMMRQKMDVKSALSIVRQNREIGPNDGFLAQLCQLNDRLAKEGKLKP
# The depositor's hits bear a star; · = not tested or not shown.
SMILES,Sa RN4220 lethal,Mtb hypoxia inh,PriA SSB inh,Sa ugtP lethal,PfHsp40 rescue,DUSP3 inh
CCOc1ccc(N(CC(=O)NCc2ccc3c(c2)OCO3)C(=O)c2csnn2)cc1,5,7,-10,9,0,39
O=C(c1cccs1)N1CCN(c2ccc(-c3ccc(Cl)cc3)nn2)CC1,·,·,-8,·,·,·
O=C(Nc1cccc([N+](=O)[O-])c1)Nc1ccc2c(c1)CCC2,-4,6,-6,-41,2,18
CCC(C)Sc1ccc(-c2nc3ccccn3c2NCc2ccccc2)cc1OC (configuration not stated),3,-19,2,3,89*,·
CCCNC(=O)c1ccc(COc2ccc(Cl)cc2)o1,4,-4,-17,10,4,35
COc1cc(O)c(C(CCN2CCN(c3ccccc3)CC2)c2ccc3c(c2)OCO3)c(OC)c1 (configuration not stated),4,-1,42*,-16,2,26
CN1CCN(CCCNc2nc3ccccc3c3nc(-c4ccccc4)nn23)CC1,4,17,-5,11,-3,·
CN1CCc2cc(C(CNC(=O)C(=O)Nc3ccon3)N3CCCCC3)ccc21 (configuration not stated),·,·,-1,·,·,·
CCOC(=O)c1cnc(-n2nc(C)cc2C)nc1NC,31,-1,11,-5,0,10
CCOC(=O)c1sc(=S)n(-c2cc(F)ccc2F)c1N,0,2,-4,-12,1,22
CCN1CCN(CCCNC(=O)c2ccc3c(c2)NC(=O)c2ccccc2S3)CC1,-4,·,1,5,-1,28
Brc1cc(Br)c2nc3c(cc2c1)CCC3,11,54*,-33,-3,0,5
O=C(Nc1ccccc1Cl)c1ccc(=O)n(Cc2cccc(F)c2)n1,·,·,-13,·,·,·
Cc1ccc(/C=C2\SC(=S)N(C(Cc3ccccc3)C(=O)O)C2=O)cc1 (configuration not stated),11,5,-5,4,161*,12
Cc1cccn2c(=O)c3cc(C(=O)NCc4ccc(F)cc4)c(=N)n(CC4CCCO4)c3nc12 (configuration not stated),-3,12,5,-1,1,56*
Cc1nc2c(ccc3nc(NC(=O)Cc4ccccc4)sc32)s1,·,·,-10,·,29*,8
Cc1cc2oc(=O)cc(-c3ccccc3)c2c(C)c1-c1ccc(O)cc1,10,22,-13,4,5,·
Cc1cccc(S(=O)(=O)Nc2ccc(-c3ccc4nnc(-c5ccccn5)n4n3)cc2)c1,·,·,79*,·,·,·
Cc1ccccc1OCC(O)Cn1c2ccccc2c2ccccc21 (configuration not stated),35,4,-34,63,111*,7
COc1cccc(CNS(=O)(=O)c2c(C(=O)N3CCCCC3)c(C)n(C)c2C)c1,2,12,18,-1,0,54*
O=C(CSc1ccc2nnc(-c3ccccn3)n2n1)NCc1ccco1,5,0,82*,3,1,12
CCC(C)=C1SC(N2CCN(C(C)=O)CC2)=NC1=O,-2,-4,·,-9,·,·
Cc1cc(S(=O)(=O)N2CCN(c3ccc(-c4cccnc4)nn3)CC2)ccc1F,·,·,-5,·,·,·
COc1ccccc1C(=O)NC[C@H](O)c1sccc1C,·,·,-19,·,·,·
COC(=O)c1ccc(C(=O)Nc2ccc(N)cc2N)cc1,-12,15,40*,-7,-1,10
SMILES,Sa RN4220 lethal,Mtb hypoxia inh,PriA SSB inh,Sa ugtP lethal,PfHsp40 rescue,DUSP3 inh
Cc1ccc(CS(=O)(=O)CCC(=O)NCCCN2CCCC2)cc1,2,3,-3,5,-1,51*
CCOC(=O)C(C)Sc1nnc(CNC(=O)c2ccc(OC)cc2)n1-c1ccccc1Cl (configuration not stated),·,·,-9,·,·,·
O=C(CCCOc1ccc(Cl)cc1Cl)Nc1ccccc1C(=O)O,25,34*,3,23,0,8
COc1ccc(-c2oc3c(OC)c(OC)c(OC)c(O)c3c(=O)c2OC)cc1OC,7,·,-8,-6,71*,3
COc1ccccc1C1CCN(C(=O)C2CCCCC2)CC1,7,3,41*,3,0,2
COc1ncccc1C(=O)NCCn1ncccc1=O,·,·,7,·,·,·
COC(C(=O)Nc1ccnn1C1CCN(C(=O)c2ccc(C)cc2)CC1)c1ccccc1 (configuration not stated),5,-7,5,7,0,51*
Oc1cccc2ccc(/C=C/c3c(F)cccc3Cl)nc12,-8,0,-20,8,7,13
CC(C(=O)NCc1cccnc1)c1ccc([N+](=O)[O-])cc1 (configuration not stated),-2,0,-13,-3,-1,52*
Cc1cc(C)cc(C(=O)Nc2ccc(-c3ccc4nnc(-c5ccccn5)n4n3)cc2)c1,·,·,67*,·,·,·
Cn1c(=O)c2c(Nc3ccc(F)cc3)cc(=O)n(-c3ccccc3)c2n(C)c1=O,1,-4,-6,-1,-2,16
C=CCOc1c(Br)cc(CNc2ccc(NC(=O)C(C)C)c(OC)c2)cc1OC,2,16,42*,-5,5,26
O=C(/C=C/c1cccs1)NC(=S)Nc1ccc(C(=O)O)cc1,·,·,-16,·,1,20
CCN1CCN(C(=O)CN2C(=O)COc3ccc(S(=O)(=O)N4CCOCC4)cc32)CC1,·,·,-24,·,1,57*
COc1cc(C(=O)C(=O)c2cc(OC)c(O)c(OC)c2)cc(OC)c1O,3,-6,-2,12,0,53*
COc1cc(C2(c3ccc(O)c(OC)c3)C(=O)N(C)c3ccc(Br)cc32)ccc1O,2,6,6,-1,2,·
CN(C(=O)CSc1nnc(-c2ccc(F)cc2)n1C)C1CCS(=O)(=O)C1 (configuration not stated),9,15,2,7,-3,·
Cn1c(SCCCNc2ccc(S(C)(=O)=O)cc2[N+](=O)[O-])nnc1-c1ccc2c(c1)OCO2,·,·,11,·,·,·
CCOC(=O)CC(C)=NNc1ccc([N+](=O)[O-])cc1[N+](=O)[O-],19,11,47*,4,·,·
COc1ccc(Cl)cc1C(=O)N1CCC[C@H](c2nnc(-c3ccsc3)o2)C1,·,·,6,·,·,·
COc1ccccc1C1CCN(C(=O)c2ccccc2)CC1,9,9,-12,15,1,14
COC(=O)c1ccccc1NC(=O)COC(=O)c1ccccc1N=Nc1ccc(N(C)C)cc1,3,-5,61,-4,73*,-5
CC(C)(C)OC(=O)NC(COCc1ccccc1)C(=O)NC(CO)C(O)C1CC1C(=O)NC1CCCCC1 (configuration not stated),5,-2,·,6,·,·
COc1cccc(NC2=Nc3cccc4cccc2c34)c1,0,-3,41*,-15,1,17
Cc1csc(NC(=O)CCCn2nc(-c3ccc(Cl)cc3)ccc2=O)n1,·,·,9,·,·,·
SMILES,Sa RN4220 lethal,Mtb hypoxia inh,PriA SSB inh,Sa ugtP lethal,PfHsp40 rescue,DUSP3 inh
Cc1ccc2nc(N(CCCN(C)C)C(=O)c3cc(-c4cccs4)nc4ccccc34)sc2c1,33,24,44*,-45,-1,32
O=C(Oc1ccc2cc(Br)ccc2c1)N1CCOCC1,·,·,-11,·,·,·
CCN1C(=O)/C(=C/N(C)C)c2ccccc21,2,5,-10,4,0,15
COc1ccc(-c2ccc3n2Cc2cnnn2-c2ccccc2-3)cc1,·,·,-5,·,137*,·
Cc1cc2cc(C#N)c(NCCNC(=S)NCCCN3CCOCC3)nc2cc1C,2,5,1,8,0,60*
O=C(O)c1ccc(N/N=C/c2c(F)cccc2Cl)cc1,·,·,·,·,106*,30
O=C(/C=C/c1ccccc1O)c1ccccc1O,·,·,-8,·,·,·
O=C(Nc1nc(-c2ccccn2)cs1)c1cccc(C(=O)Nc2nc(-c3ccccn3)cs2)n1,·,·,2,·,·,·
